# Measured values reported in PubChem BioAssay (NCI).
# This is part of a sample that, as a whole, favours compounds with a hit. Of some 83,000 tested, about 20% had one in any assay.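 Testing used 96-well plates and a 48-hour single-concentration exposure. Example: -40 means 40% of the starting cells died.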 Values without a mark were called inactive. Active and inactive are the calls of the source. How the source made its calls: active means growth percent below 10; inactive means the rest.
# Tests used:
# Test in all cases: NCI-60 one-dose screen, 48 h (100 = growth as untreated, 0 = no growth, -100 = all killed)
# Details in all cases: 10 µM unless noted
# SK-MEL-2 melanoma = tested on: SK-MEL-2 melanoma
# EKVX NSCLC = tested on: EKVX NSCLC
# SN12C renal = tested on: SN12C renal
# UO-31 renal = tested on: UO-31 renal
# TK-10 renal = tested on: TK-10 renal
# ACHN renal = tested on: ACHN renal
# CAKI-1 renal = tested on: CAKI-1 renal
# A498 renal = tested on: A498 renal
# CCRF-CEM leukemia = tested on: CCRF-CEM leukemia
# MOLT-4 leukemia = tested on: MOLT-4 leukemia
Compound,growth (SK-MEL-2 melanoma),growth (EKVX NSCLC),growth (SN12C renal),growth (UO-31 renal),growth (TK-10 renal),growth (ACHN renal),growth (CAKI-1 renal),growth (A498 renal),growth (CCRF-CEM leukemia),growth (MOLT-4 leukemia)
O=c1c2cc(F)ccc2sc2c(Nc3cccnc3)nc3ccccc3c12,109%,83.2%,93.4%,79.7%,96.3%,73.5%,69.1%,79.5%,28.2%,4.56% (active)
CCCCc1ccc(Nc2ccc(Nc3ccc(CCCC)cc3S(=O)(=O)O)c3c2C(=O)c2ccccc2C3=O)c(S(=O)(=O)O)c1,67.1%,83.3%,91%,66.5%,114%,94.5%,95.6%,119%,80.9%,96.8%
CCCCCCCCCCCC(c1ccccc1)[N+](C)(C)C (stereo not given),-19.8% (active),42.7%,9.01% (active),80.8%,1.24% (active),81.9%,102%,55.4%,16.1%,5.29% (active)
Cn1cc2c(c1)-c1nc(Nc3ccccc3)ncc1CC2,73.6%,54.6%,64.8%,46.2%,61.9%,47.8%,48.8%,6.32% (active),61.2%,44.6%
COc1cc(C(=O)/C=C/c2c(C(F)(F)F)nc3sccn23)cc(OC)c1OC,12.2%,10.6%,20.2%,-29.6% (active),21.9%,-69.4% (active),-16.5% (active),61.4%,-9.49% (active),0.936% (active)
O=C1Nc2ccccc2/C1=C/c1cn(C(=O)c2ccc(Cl)cc2)c2ccccc12,120%,59%,95.4%,74.7%,130%,103%,59.1%,116%,104%,109%
COc1ccc(N=Nc2ccc(O)c(=O)cc2)cc1,19.7%,4.69% (active),6.7% (active),1.08% (active),44.3%,4.83% (active),11.1%,82.4%,15.8%,-18.4% (active)
O=C1/C(=C\c2cccnc2)SC(=S)N1CCc1ccc(O)cc1,66.5%,64.7%,18.4%,37.4%,38.5%,29.4%,30.5%,85.1%,23.9%,68.6%
O=C(CCc1nnc(CN(c2ccccc2)c2ccccc2)o1)c1nc2ccccc2[nH]1,88.7%,63.4%,86.9%,61.3%,117%,108%,84.1%,80.5%,77.6%,55.7%
c1ccc(-c2nc([P+](c3ccccc3)(c3ccccc3)c3ccccc3)c(N3CCOCC3)o2)cc1,-25.3% (active),14.9%,1.32% (active),74%,29.9%,13.2%,50.9%,11.7%,13.4%,7.65% (active)
NC(N)=NN=C(c1ccccc1)c1ccccc1,39.3%,65.3%,51.3%,63.6%,46.1%,48.1%,50.4%,34%,27.7%,31.8%
c1csc(-c2c3ccc(=[N+]4CCCCC4)cc-3oc3cc(N4CCCCC4)ccc23)c1,-68.5% (active),-51.8% (active),-65.1% (active),-82.3% (active),-92.5% (active),-94.4% (active),-70.3% (active),-96.4% (active),-19.7% (active),-28.7% (active)
Cc1ccc2c(c1)Sc1c(ccc3ccccc13)N2,116%,72.8%,81.8%,60.1%,127%,64.5%,73.4%,91.7%,67.6%,32.4%
COC(=O)c1ccc(C2Nc3ccc(S(=O)(=O)Nc4ccc(C)c(C)c4)cc3C3OCCC23)cc1 (stereo not given),93.4%,57.9%,85.3%,74.9%,90.4%,89.4%,75%,74.3%,74.2%,60.6%
CCCCNC(=O)Oc1ccc2c(=O)c3sc4c(=O)c5ccccc5c(=O)c4c3c(=O)c2c1,-54.7% (active),-77.7% (active),-86.3% (active),-56.7% (active),-95.2% (active),-88.9% (active),-75.4% (active),-98.8% (active),-29.4% (active),-44.4% (active)
COc1cc(N2C(=O)c3nccnc3C2=O)cc(OC)c1OC,95.5%,104%,94.1%,87.5%,100%,112%,97.3%,87.2%,100%,94.5%
NC[C@H](O)c1ccc(O)c(O)c1,110%,113%,85.4%,103%,97.7%,90.1%,109%,112%,-46.2% (active),115%
COc1ccc(CNC(=O)C(O)C(Cc2ccccc2)NC(=O)c2[nH]c3ccccc3c(=O)c2C)cc1OC (stereo not given),99.5%,99%,103%,98.7%,93.6%,108%,99.6%,113%,108%,99.8%
CC(C)CC(NC(=O)CN(Cc1ccccc1)S(C)(=O)=O)C(=O)O (stereo not given),125%,97.9%,108%,96.7%,93.9%,102%,62.2%,95.3%,98.2%,94.7%
CCCCCCCCCOc1c(OC)cc(C2CC(=O)Nc3c2c(C)nn3-c2nc3ccccc3[nH]2)cc1OC (stereo not given),-40.4% (active),-83.5% (active),-33.3% (active),-95.5% (active),4.51% (active),-24.6% (active),-73.2% (active),-35.3% (active),19.1%,11.2%
CN1C(=O)N(C)C2C1NN=c1s/c(=C\c3ccccc3)c(=O)n12 (stereo not given),48.4%,78.5%,50.1%,44.8%,10%,29.4%,33.5%,4.23% (active),42.2%,58.1%
O=C(Nc1cccc2c(O)c(N=Nc3ccc(S(=O)(=O)Nc4nccs4)cc3)cc(N=Nc3ccc(S(=O)(=O)Nc4nccs4)cc3)c12)C(Cl)Cl,52.6%,90.5%,111%,68.3%,122%,57.4%,76.8%,85%,72.5%,153%
COc1ccc(/C=C/c2c(C(=O)/C=C/c3ccc(F)cc3)c(C)nc3ccccc23)cc1,81.3%,63.1%,45.2%,45.6%,110%,49.2%,54.6%,77.2%,9.18% (active),5.98% (active)
C=C(C)[C@@H]1CC[C@]2(C)[C@H](CC=C3[C@@H]4CC(C)(C)CC[C@]4(C(N)=O)CC[C@]32C)[C@@]1(C)CCC#N,-0.287% (active),46.1%,-48.1% (active),17.6%,12.7%,20.8%,18.4%,7.55% (active),39.8%,24.1%
CNc1ccc(NC)c2c1C(=O)c1ccccc1C2=O,97.7%,94.6%,80.3%,77.7%,84.9%,77.7%,76.4%,94.4%,84.3%,92.1%
Clc1cccc(Cl)c1C(Nc1nc2ccccc2s1)Nc1nc2ccccc2s1,76%,97.1%,108%,75%,114%,89.3%,108%,112%,81.7%,89.5%
Cn1ccc2c(c1=O)C(=O)c1nccc3c1c-2nc1ccccc13,98.1%,86.9%,66.8%,46.2%,1.92% (active),21.3%,61%,87.6%,-12.8% (active),34.5%
